Assay results from PubChem BioAssay AID2069 (Sanford-Burnham Center for Chemical Genomics, 2009).
In all, about 1,200 compounds went through this assay and about 210 (18%) were called active. The sample holds actives, similar compounds and a random draw of the others, so the mix is not that of the screen. Rule as the data show it: active = inhibition above about 30%; inactive = the rest.

Assay: HTRF signal interference by compounds, confirmation, artefact control for SUMOylation inhibitor project, biochemical, uHTS (AID 2069)
Settings: HTRF interference counterscreen, fluorescence, at 35 µM, active compounds read high
In the case of `Nc1c(C(=O)NCCCc2ccccc2)c2nc3ccccc3nc2n1Cc1cccs1`, the inhibition is reported as 8% (inactive).
With `O=C(O)CC1OCC=C2CN3CCC45C6=CC(=O)C(=O)C([N+](=O)[O-])=C6NC4C1C2CC35` (stereo unspecified) the inhibition was 60.8% (active).
With `COCCCn1c(N)c(C(=O)OCCOC)c2nc3ccccc3nc21` the inhibition was 29.9% (inactive).
In the case of `Cc1[nH]n(-c2ccccc2)c(=O)c1C(c1ccc([N+](=O)[O-])cc1)c1c(C)[nH]n(-c2ccccc2)c1=O`, the inhibition is reported as -5.95% (inactive).
In the case of `CCCCn1c(NC(=O)c2ccco2)c(C(=O)OCC)c2nc3ccccc3nc21`, the inhibition is reported as 22.1% (inactive).
In the case of `CCC(C)NC(=O)c1c(N)n(Cc2ccc3c(c2)OCO3)c2nc3ccccc3nc12` (stereo unspecified), the inhibition is reported as 24.4% (inactive).
In the case of `O=C(O)c1cccc2c1NC(c1cccc([N+](=O)[O-])c1)C1CC(Sc3ccccc3[N+](=O)[O-])C(Cl)C21` (stereo unspecified), the inhibition is reported as 26.1% (inactive).
With `CCCCn1c(NS(=O)(=O)c2ccc(C)cc2)c(C(=O)OCC)c2nc3ccccc3nc21` the inhibition was 58% (active).
For `CN1C[C@H](CO)C=C2c3cccc4[nH]cc(c34)C[C@H]21`, the inhibition was 36.9% (active).
For `Cc1ccsc1C(=O)C1CCCN(Cc2ccc(-n3cccn3)cc2)C1` (stereo unspecified), the inhibition was 30.6% (active).
With `Cc1cc(/C=C2\C(=O)NC(=O)N(Cc3ccccc3)C2=O)c(C)n1-c1ccc(Cl)c(C(=O)O)c1` the inhibition was 34.7% (active).
With `CCC(C)NC(=O)c1c(N)n(CCCOC)c2nc3ccccc3nc12` (stereo unspecified) the inhibition was 36.5% (active).
For `CCC(C)NC(=O)c1c(N)n(CC2CCCO2)c2nc3ccccc3nc12` (stereo unspecified), the inhibition was 32.5% (active).
In the case of `CC(C)CNC(=O)c1c(N)n(Cc2ccc3c(c2)OCO3)c2nc3ccccc3nc12`, the inhibition is reported as 15.9% (inactive).
For `CC(C)CCNC(=O)c1c(N)n(Cc2ccc3c(c2)OCO3)c2nc3ccccc3nc12`, the inhibition was 19.7% (inactive).
In the case of `O=c1[nH]c(O)c(/C=C2/C=CC(c3cc(Cl)ccc3Cl)=N2)c(=O)[nH]1`, the inhibition is reported as 18.3% (inactive).
With `CN1CCN(c2ccc3nccnc3c2)CC1` the inhibition was 40.9% (active).
With `CC(=O)c1ccc2c(c1)C1C(Cl)C(Sc3ccccc3[N+](=O)[O-])CC1C(c1ccccc1[N+](=O)[O-])N2` (stereo unspecified) the inhibition was -3.55% (inactive).
In the case of `CC(C)CCn1c(N)c(C(=O)NCc2cccs2)c2nc3ccccc3nc21`, the inhibition is reported as 15.4% (inactive).
With `O=C(N/N=C/c1c(O)n(Cc2ccco2)c(=O)[nH]c1=O)c1ccccc1O` the inhibition was 22.9% (inactive).
In the case of `CN1CCC2(CC1)C(C#N)=C(N)NC(S)=C2C#N`, the inhibition is reported as 76.5% (active).
In the case of `CCCCNC(=O)c1c(N)n(CCCOC)c2nc3ccccc3nc12`, the inhibition is reported as 30.9% (active).
In the case of `CC(C)OCCCNC(=O)c1c(N)n(CC2CCCO2)c2nc3ccccc3nc12` (stereo unspecified), the inhibition is reported as 51.1% (active).
With `CCCCn1c(NS(=O)(=O)c2ccccc2)c(C(=O)OCC)c2nc3ccccc3nc21` the inhibition was 70.9% (active).
In the case of `COCCNC(=O)c1c(NC(=O)c2ccco2)n(Cc2ccccc2)c2nc3ccccc3nc12`, the inhibition is reported as 17.8% (inactive).
For `CCOC(=O)c1c(NC(=O)c2c(N)n(CCCOC)c3nc4ccccc4nc23)sc2c1CCCC2`, the inhibition was -0.35% (inactive).
In the case of `CCCNC(=O)c1c(N)n(CC2CCCO2)c2nc3ccccc3nc12` (stereo unspecified), the inhibition is reported as 42% (active).
For `COCCCn1c(N)c(C(=O)Nc2ccccc2)c2nc3ccccc3nc21`, the inhibition was 7.4% (inactive).
With `COCCNC(=O)c1c(N)n(CCC(C)C)c2nc3ccccc3nc12` the inhibition was 34.7% (active).
For `CCOCCCn1c(N)c(C(=O)Nc2sc3c(c2C(=O)OC)CCCC3)c2nc3ccccc3nc21`, the inhibition was -2.4% (inactive).
For `O=C(c1cccn2c(=O)c3ccc(Cl)cc3nc12)N1CCC2(CC1)OCCO2`, the inhibition was 48.9% (active).
In the case of `Cc1c(CC(=O)N2C[C@H]3C[C@@H](C2)c2cccc(=O)n2C3)c(=O)oc2c(C)c(O)ccc12`, the inhibition is reported as 50.5% (active).
In the case of `Cn1c(O)c(/C=C2\N=c3ccccc3=C2CCNC(=S)NC2CC2)c(=O)n(C)c1=O`, the inhibition is reported as 13.3% (inactive).
With `CCCCn1c(N)c(C(=O)OCC2CCCO2)c2nc3ccccc3nc21` (stereo unspecified) the inhibition was 28.1% (inactive).
For `CC(C)CCNC(=O)c1c(N)n(CC2CCCO2)c2nc3ccccc3nc12` (stereo unspecified), the inhibition was 30.4% (active).
In the case of `Nc1c(C(=O)NC2CCCC2)c2nc3ccccc3nc2n1CC1CCCO1` (stereo unspecified), the inhibition is reported as 27.9% (inactive).
With `COCCCn1c(N)c(C(=O)NCCC(C)C)c2nc3ccccc3nc21` the inhibition was 24.1% (inactive).
For `COc1ccc(OC)c(N2C(=O)NC(=O)/C(=C/c3ccc([N+](=O)[O-])s3)C2=O)c1`, the inhibition was -8.75% (inactive).
In the case of `O=C1NC(=S)NC(=O)C1=Cc1cccn1-c1ccc(O)cc1`, the inhibition is reported as 21.8% (inactive).
For `N#C/C(=C(/O)c1ccc(S(=O)(=O)N(CCCl)CCCl)cc1)c1nc2ccccc2[nH]1`, the inhibition was 28.4% (inactive).
For `CCCCn1c(N)c(C(=O)NCc2cccs2)c2nc3ccccc3nc21`, the inhibition was 9.9% (inactive).
For `CC(=O)c1ccc2c(c1)C1C(Cl)C(Sc3ccccc3[N+](=O)[O-])CC1C(C(=O)O)N2` (stereo unspecified), the inhibition was 5.25% (inactive).
In the case of `O=C1NC(=O)N(Cc2ccco2)C(=O)/C1=C/c1ccc(-c2cccc([N+](=O)[O-])c2)o1`, the inhibition is reported as 14.7% (inactive).
With `CCCCn1c(N)c(C(=O)OCCOC)c2nc3ccccc3nc21` the inhibition was 28.8% (inactive).
With `O=C(O)CCn1cc(C=C2C(=O)NC(=O)NC2=O)c(-c2ccc(Br)cc2)n1` the inhibition was -3.4% (inactive).
In the case of `CCCNC(=O)c1c(N)n(Cc2ccc3c(c2)OCO3)c2nc3ccccc3nc12`, the inhibition is reported as 9.15% (inactive).
For `CCN(CC)c1ccc([N+](=O)[O-])c2cccnc12`, the inhibition was -11.9% (inactive).
With `COc1cc(C(c2c(C)[nH]n(-c3ccccc3)c2=O)c2c(C)[nH]n(-c3ccccc3)c2=O)cc(OC)c1OC` the inhibition was 3.8% (inactive).
For `Cc1ccccc1-n1c(O)c(/C=N/NC(=O)c2ccccc2O)c(=O)[nH]c1=S`, the inhibition was 3.4% (inactive).
In the case of `COc1ccc(Cc2nccc3cc(OC)c(OC)cc23)cc1OC`, the inhibition is reported as -2.9% (inactive).
With `c1ccc2c(NC3=NCCS3)cccc2c1` the inhibition was -3.5% (inactive).
For `CN1CCc2nc3sc(C#N)c(N)c3c(-c3cccs3)c2C1`, the inhibition was 14.3% (inactive).
In the case of `COc1cc(Cn2c(N)c(C(=O)NCc3ccco3)c3nc4ccccc4nc32)cc(OC)c1OC`, the inhibition is reported as 11.6% (inactive).
With `COCCCn1c(N)c(C(=O)NCc2ccco2)c2nc3ccccc3nc21` the inhibition was 34.1% (active).
In the case of `CCCCCn1c(N)c(C(=O)NCc2cccs2)c2nc3ccccc3nc21`, the inhibition is reported as 12.7% (inactive).
In the case of `CC(C)[C@H]1C(=O)N2CCC[C@H]2[C@]2(O)O[C@](NC(=O)[C@@H]3C=C4c5cccc6[nH]cc(c56)C[C@H]4N(C)C3)(C(C)C)C(=O)N12`, the inhibition is reported as 12.3% (inactive).
For `O=C1NC(=O)N(Cc2ccco2)C(=O)/C1=C\c1cccn1CCOc1ccc(Cl)cc1`, the inhibition was -5.15% (inactive).
In the case of `O=C(O)c1ccc2c(c1)C1C(Cl)C(Sc3ccccc3[N+](=O)[O-])CC1C(c1cccc([N+](=O)[O-])c1)N2` (stereo unspecified), the inhibition is reported as -6.5% (inactive).
With `CN1CCN(c2ccc(S(C)(=O)=O)cc2[N+](=O)[O-])CC1` the inhibition was -0.45% (inactive).
With `O=c1[nH]c(O)c(/C=C2\C=Nc3ccc(OCc4ccccc4)cc32)c(=O)[nH]1` the inhibition was 8.25% (inactive).
In the case of `COc1ccc(Cn2c(N)c(C(=O)NCc3ccco3)c3nc4ccccc4nc32)cc1`, the inhibition is reported as 11.2% (inactive).
